Source: PubChem (University of Kansas High Throughput Screening Laboratory)
Only some compounds are listed: those with a hit (about 3.6% of all), similar ones and a draw of the others.
Pf apPOL block: Pf-apPOL DNA polymerase inhibition. 210,000 compounds, 0.25% hits. inhibition, % at 10 µM. Recombinant Pf-apPOL, molecular beacon fluorescence, 1.5 h
mHTT CaM bind: disrupts binding of mutant huntingtin to calmodulin. AlphaScreen His-mHTT/GST-CaM binding, luminescence. 190,000 compounds, 3.6% hits. P42858. inhibition, % at 15 µM;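 further: 0% = both proteins with DMSO and 100% = one protein alone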
Target sequence (P42858 whole entry, looked up, stated change not applied): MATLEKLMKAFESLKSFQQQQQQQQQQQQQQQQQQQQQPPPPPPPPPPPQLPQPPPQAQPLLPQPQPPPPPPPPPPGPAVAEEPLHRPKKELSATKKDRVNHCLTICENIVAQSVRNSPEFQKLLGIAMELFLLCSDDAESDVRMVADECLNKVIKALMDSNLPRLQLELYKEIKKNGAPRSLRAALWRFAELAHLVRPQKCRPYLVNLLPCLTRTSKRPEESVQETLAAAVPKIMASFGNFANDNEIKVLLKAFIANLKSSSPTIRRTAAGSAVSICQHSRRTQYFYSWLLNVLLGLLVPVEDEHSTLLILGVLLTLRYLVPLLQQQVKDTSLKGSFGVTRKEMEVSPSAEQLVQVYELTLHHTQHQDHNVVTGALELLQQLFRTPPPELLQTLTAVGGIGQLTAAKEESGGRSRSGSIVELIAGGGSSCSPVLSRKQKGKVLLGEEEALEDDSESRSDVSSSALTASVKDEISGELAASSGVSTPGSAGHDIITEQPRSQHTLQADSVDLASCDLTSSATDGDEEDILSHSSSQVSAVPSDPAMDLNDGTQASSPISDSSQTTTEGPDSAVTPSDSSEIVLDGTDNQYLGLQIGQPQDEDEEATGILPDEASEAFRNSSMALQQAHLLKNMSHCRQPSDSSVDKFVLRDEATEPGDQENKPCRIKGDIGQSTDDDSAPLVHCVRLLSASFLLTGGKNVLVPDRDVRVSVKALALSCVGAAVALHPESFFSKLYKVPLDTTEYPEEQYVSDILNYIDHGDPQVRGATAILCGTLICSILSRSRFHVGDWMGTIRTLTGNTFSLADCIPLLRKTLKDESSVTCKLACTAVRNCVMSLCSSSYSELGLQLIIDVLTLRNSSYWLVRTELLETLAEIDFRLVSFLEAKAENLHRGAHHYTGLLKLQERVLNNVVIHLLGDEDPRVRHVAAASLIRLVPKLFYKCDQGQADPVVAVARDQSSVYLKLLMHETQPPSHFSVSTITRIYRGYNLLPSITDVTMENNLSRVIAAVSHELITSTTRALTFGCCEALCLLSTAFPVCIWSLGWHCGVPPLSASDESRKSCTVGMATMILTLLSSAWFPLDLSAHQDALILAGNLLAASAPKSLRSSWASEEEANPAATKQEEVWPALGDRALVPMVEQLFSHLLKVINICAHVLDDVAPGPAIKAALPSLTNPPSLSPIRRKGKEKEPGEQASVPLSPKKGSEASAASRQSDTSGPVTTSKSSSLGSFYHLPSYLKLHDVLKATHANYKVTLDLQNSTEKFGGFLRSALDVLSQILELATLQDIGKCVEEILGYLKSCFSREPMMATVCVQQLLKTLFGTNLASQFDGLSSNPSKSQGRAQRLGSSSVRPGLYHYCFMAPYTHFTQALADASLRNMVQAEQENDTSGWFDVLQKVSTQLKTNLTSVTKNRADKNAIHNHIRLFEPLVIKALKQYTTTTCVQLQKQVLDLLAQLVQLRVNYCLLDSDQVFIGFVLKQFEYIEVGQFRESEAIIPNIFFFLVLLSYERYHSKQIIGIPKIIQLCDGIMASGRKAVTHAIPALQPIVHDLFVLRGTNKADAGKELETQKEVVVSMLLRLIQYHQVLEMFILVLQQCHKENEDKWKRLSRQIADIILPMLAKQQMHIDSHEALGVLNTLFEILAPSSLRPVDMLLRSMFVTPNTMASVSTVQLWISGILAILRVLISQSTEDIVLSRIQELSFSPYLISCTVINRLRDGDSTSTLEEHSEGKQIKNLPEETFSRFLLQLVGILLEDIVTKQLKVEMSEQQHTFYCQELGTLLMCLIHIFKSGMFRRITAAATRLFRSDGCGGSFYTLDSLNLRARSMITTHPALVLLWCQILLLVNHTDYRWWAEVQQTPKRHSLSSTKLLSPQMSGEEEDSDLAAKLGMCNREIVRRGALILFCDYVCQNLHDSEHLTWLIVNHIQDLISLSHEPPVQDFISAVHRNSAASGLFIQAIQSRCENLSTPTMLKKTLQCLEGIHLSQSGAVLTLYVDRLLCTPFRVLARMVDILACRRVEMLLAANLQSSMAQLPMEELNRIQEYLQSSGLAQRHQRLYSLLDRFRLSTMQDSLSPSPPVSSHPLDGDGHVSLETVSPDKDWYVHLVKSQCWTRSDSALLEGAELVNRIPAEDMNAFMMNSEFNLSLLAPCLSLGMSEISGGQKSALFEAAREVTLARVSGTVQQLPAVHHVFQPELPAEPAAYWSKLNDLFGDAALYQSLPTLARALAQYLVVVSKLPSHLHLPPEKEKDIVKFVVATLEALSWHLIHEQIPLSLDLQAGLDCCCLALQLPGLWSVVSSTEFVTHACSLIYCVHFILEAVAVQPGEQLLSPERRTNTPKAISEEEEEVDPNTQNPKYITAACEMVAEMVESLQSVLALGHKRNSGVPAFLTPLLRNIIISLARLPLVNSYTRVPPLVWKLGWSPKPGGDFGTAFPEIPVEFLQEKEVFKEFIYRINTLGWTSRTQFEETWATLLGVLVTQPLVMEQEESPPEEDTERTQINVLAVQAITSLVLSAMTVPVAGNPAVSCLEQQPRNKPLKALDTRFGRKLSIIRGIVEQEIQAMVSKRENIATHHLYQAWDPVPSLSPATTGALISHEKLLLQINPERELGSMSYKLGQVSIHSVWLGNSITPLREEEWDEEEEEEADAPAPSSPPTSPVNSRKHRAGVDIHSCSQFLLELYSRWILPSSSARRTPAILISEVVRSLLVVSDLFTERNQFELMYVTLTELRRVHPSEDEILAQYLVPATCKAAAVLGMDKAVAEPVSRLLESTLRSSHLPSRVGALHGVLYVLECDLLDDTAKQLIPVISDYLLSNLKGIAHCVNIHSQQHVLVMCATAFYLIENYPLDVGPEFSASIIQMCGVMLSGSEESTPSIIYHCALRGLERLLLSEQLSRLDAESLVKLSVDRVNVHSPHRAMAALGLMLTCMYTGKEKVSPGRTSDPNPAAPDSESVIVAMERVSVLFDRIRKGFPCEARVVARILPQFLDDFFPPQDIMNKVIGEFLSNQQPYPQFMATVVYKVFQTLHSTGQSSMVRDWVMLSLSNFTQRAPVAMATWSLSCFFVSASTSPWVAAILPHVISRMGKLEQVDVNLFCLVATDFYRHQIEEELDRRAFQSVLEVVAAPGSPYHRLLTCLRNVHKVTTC
Numbers without * were called inactive; nt = no result given. No stated cut-off is given here; in the data, active means inhibition above about 50%; inactive means the rest.

SMILES | Pf apPOL block | mHTT CaM bind
N#Cc1c(-c2ccccc2)cc(-c2ccco2)c(C#N)c1N | 9 | 55*
Fc1cccc(CN2CCc3nc(N4CCN(c5ncccn5)CC4)ncc3C2)c1 | -3 | 100*
CCN(CC)C(=O)CC(c1ccc(OC)cc1)c1c(OC)cc(OC)c2c(-c3ccccc3)cc(=O)oc12 (stereo unspecified) | 9 | 88*
COc1ccc([N+](=O)[O-])cc1/C=C1\NC(=O)N(Cc2ccc(Br)cc2)C1=O | -3 | 14
OC(CNCCc1ccccc1)Cn1c2ccc(Br)cc2c2cc(Br)ccc21 (stereo unspecified) | nt | 100*
Cc1nc(CSc2n[nH]c(C(F)(F)F)n2)cs1 | 1 | nt
Cc1ccc(NC(=O)N2CCn3cccc3C2C)cc1F (stereo unspecified) | 79* | 5
Cc1ccc2nc3c(cc(C(=O)NCc4ccccc4)c(=N)n3Cc3ccco3)c(=O)n2c1 | 0 | 37
O=C1c2ccccc2C(=O)N1CCSCc1cccc(C(F)(F)F)c1 | -8 | nt
COc1ccc(CNc2ccc3cn[nH]c3c2)cc1Br | -5 | 71*
COc1ccc(-c2nc(N)ncc2Oc2ccccc2OC)c(O)c1 | 4 | 20
O=C1CC(c2noc(Cc3ccccc3)n2)CN1c1ccccc1 (stereo unspecified) | 0 | -2
COc1ccc(-c2c(C)[nH]n3c(=O)cc(-c4ccccc4)nc23)cc1 | 2 | 73*
COc1cc(OC)c(C2SCCN2S(=O)(=O)c2ccc(Cl)cc2)cc1OC (stereo unspecified) | -4 | 32
COc1cc(C2=N/C(=C\c3ccc(SC)cc3)C(=O)O2)cc(OC)c1OC | -10 | 2
CCNc1ccc(Br)cc1-c1nc2ccccc2n(CC)c1=O | -1 | 52*
CCc1nccn1Cc1nc(C(C)C)no1 | -1 | -6
COc1cc(-n2c(C)nc3cc(C(=O)NCc4ccccn4)ccc32)cc(OC)c1OC | -4 | -1
COc1cccc(C(=O)N2CCN(c3cc(C)ccc3F)C(=O)C2C)c1 (stereo unspecified) | 1 | 0
CC(CCNC(=O)CCC(=O)N1CCCn2nc(-c3cccn3C)cc21)N1CCCC1 (stereo unspecified) | -2 | 19
Cc1nc2nc(CC(=O)NCc3ccccc3)nn2c(C)c1Cc1cccc(Cl)c1 | -4 | 63*
O=C(CCc1ccccc1)NC(c1cccs1)c1ccc2cccnc2c1O (stereo unspecified) | -4 | 19
CC1=C(C(=O)Nc2ccccn2)C(c2cccc(Oc3ccccc3)c2)C2=C(CC(C)(C)CC2=O)N1 (stereo unspecified) | 0 | 6
COc1ccc(C2C3=C(Nc4ncnn42)c2ccccc2OC3c2cccc(OC)c2)cc1 (stereo unspecified) | -5 | 56*
CCNC(=O)Nc1cccc(N2CCCN(Cc3ccccc3F)C2=O)c1 | 0 | 1
SMILES | Pf apPOL block | mHTT CaM bind
COc1ccc(-c2[nH]nc3c2C(c2cc(Cl)c(O)c(OC)c2)C(C#N)=C(N)O3)cc1 (stereo unspecified) | 3 | 32
N#C/C(=C\c1c[nH]c2ccccc12)c1nn(CCO)c(N)c1C#N | -3 | 35
COc1ccc(Cl)cc1C(=O)N1CCc2c(nc3cc(-c4ccccc4)[nH]n3c2=O)C1 | -6 | 41
COC(=O)c1ccc(COc2coc(CN3CCN(Cc4ccccc4)CC3)cc2=O)cc1 | -6 | 5
O=C(Nc1cc2cc([N+](=O)[O-])ccc2oc1=O)c1ccc(Cl)cc1 | 2 | 0
CCc1ccc(C2CC(c3cc(OC)ccc3OC)n3ncnc3N2)cc1 (stereo unspecified) | -7 | 51*
CCOc1ccc(N2CC(c3nnc(NC(=O)c4cccc(Cl)c4)o3)CC2=O)cc1 (stereo unspecified) | -2 | 77*
c1coc(-c2nccs2)c1 | 2 | nt
COc1ccc(C2Oc3ccccc3C3=C2C(c2cccc(OC)c2)n2ncnc2N3)cc1 (stereo unspecified) | -3 | 25
Cc1ccc(S(=O)(=O)N=C2C=CC(=O)C(Br)=C2)c(C)c1 | -8 | 93*
COc1ccc(NC(=O)c2ccc(N3CCNC(c4ccccc4)C3)nc2)c(OC)c1 (stereo unspecified) | -1 | 49
CC1=NOC(=O)/C1=C/c1ccccc1OCc1ccccc1F | -1 | 20
COc1ccc2c(c1)-c1nc(NC(=O)c3cccnc3)sc1CC2 | 6 | -2
O=C(Cc1c([N+](=O)[O-])cc([N+](=O)[O-])cc1S(=O)Cc1ccccc1)Nc1ccccc1 (stereo unspecified) | -3 | 84*
Cc1ccc(C(=O)Nc2c3c(nn2C(C)(C)C)CS(=O)(=O)C3)cc1 | 88* | 3
O=C1C(Nc2cccc(I)c2)=C(N2CCOCC2)C(=O)c2ccccc21 | 20 | 86*
O=C(CN1C(=O)C(c2ccc(F)cc2)=NC12CCCCC2)Nc1ccc(F)cc1 | -6 | 12
Oc1c(C(Nc2ccccn2)c2ccccc2Br)ccc2cccnc12 (stereo unspecified) | -1 | 99*
CCOc1ccc(CN2CCc3nc(N4CCCC4)ncc3C2)cc1 | 7 | 18
O=C(NCCc1ccncc1)c1cccnc1N1CCNC(c2ccccc2)C1 (stereo unspecified) | 2 | -3
O=C(O)c1[nH]c2ccc(Cl)cc2c1CC(=O)N1CCN(c2cccc(Cl)c2)CC1 | -4 | 63*
Cc1cc2ncn(C(=O)C3CCCCC3)c2cc1C | -6 | 12
CC(C)c1ccc(NC(=O)C2CCCN(C(=O)c3ccc(F)c(F)c3)C2)cc1 (stereo unspecified) | -3 | 3
COc1ccccc1C(=O)Nc1cccc(-c2nc3ncccc3o2)c1 | 3 | 58*
Cn1c(C2CCN(S(=O)(=O)c3ccc(Cl)cc3)C2)nc2cccnc21 (stereo unspecified) | 2 | 0
SMILES | Pf apPOL block | mHTT CaM bind
O=C(Nc1cccc(C(F)(F)F)c1)N1CCC2(CC1)Nc1ccccc1-n1cccc12 | 4 | 97*
COc1cc(N2Cc3ccccc3C2)ccc1/C=C(\C#N)C(=O)NCc1ccco1 | -2 | 18
O=C(O)c1ccc2c(c1)C(=O)c1ccccc1C2=O | 13 | 13
CCc1ccc(N=Cc2c(O)n(-c3ccccc3OC)c(=O)c3ccccc23)cc1 | 9 | 18
COc1ccc(Cl)cc1N(CC(=O)Nc1ccc(C(N)=O)cc1)S(=O)(=O)c1ccccc1 | -3 | 26
COc1ccc(C2Nc3c(OC)ccc(Cl)c3C3C=CCC32)cc1[N+](=O)[O-] (stereo unspecified) | 0 | 62*
O=C(NCCc1ccncc1)C1CN(C(=O)COc2ccccc2F)C1 | -4 | -11
CCCOC(=O)c1ccc(Oc2c(C(F)(F)F)oc3c(CN(C)C)c(O)ccc3c2=O)cc1 | -11 | -4
CCCSc1nnc2c(n1)OC(c1ccco1)N(C(=O)CC)c1ccccc1-2 (stereo unspecified) | -3 | 29
COc1ccc(CN2CCc3nc(N4CCN(c5cccc(OC)c5)CC4)ncc3C2)cc1 | 2 | 74*
CC(C)(C)c1ccc(-c2nc3cc(N)ccc3o2)cc1 | -7 | 27
Nc1ccc(S(=O)(=O)c2ccc(N)c(N)c2)cc1N | 48 | 9
Cc1ccc(-c2cc(C(F)F)nc(SC3CC(=O)C4OCC3O4)n2)cc1 (stereo unspecified) | 2 | 16
CCc1cc(C2CCCN2Cc2ccc(OC(C)C)cc2)on1 (stereo unspecified) | -5 | -4
C=CCOc1ccc(/C=C2/C(=O)N(c3ccc(Cl)c(Cl)c3)N=C2C)cc1OC | -4 | 6
COc1ccc(C2=N/C(=C\C(C)=C\c3ccccc3)C(=O)O2)cc1[N+](=O)[O-] | 4 | 14
